{"source": "paper PMC9911399", "about": "“Two distinct binding modes provide the RNA-binding protein RbFox with extraordinary sequence specificity”", "binders": {"B1": {"name": "UCUUGAA (DNA:RNA)", "RNA": "GGGAGACCGGAAUUCAGAUUGUCCUCUUGAAUUAAAUCCCGUCGUAGCCACCA", "DNA 1": "CAATCTGAATTCCGGTCTCCC", "DNA 2": "TGGTGGCTACGACGGGATT"}, "B2": {"name": "CUGUACU (DNA:RNA)", "RNA": "B1 RNA with U25C, C26U, U27G, G29A, A30C, A31U", "DNA 1": "CAATCTGAATTCCGGTCTCCC", "DNA 2": "TGGTGGCTACGACGGGATT"}, "B3": {"name": "UAUUACG (DNA:RNA)", "RNA": "B1 RNA with C26A, G29A, A30C, A31G", "DNA 1": "CAATCTGAATTCCGGTCTCCC", "DNA 2": "TGGTGGCTACGACGGGATT"}, "B4": {"name": "ACCUGUG (DNA:RNA)", "RNA": "B1 RNA with U25A, U27C, A30U, A31G", "DNA 1": "CAATCTGAATTCCGGTCTCCC", "DNA 2": "TGGTGGCTACGACGGGATT"}, "B5": {"name": "GAUAUAG (DNA:RNA)", "RNA": "B1 RNA with U25G, C26A, U28A, G29U, A31G", "DNA 1": "CAATCTGAATTCCGGTCTCCC", "DNA 2": "TGGTGGCTACGACGGGATT"}, "B6": {"name": "CUUAACU (DNA:RNA)", "RNA": "B1 RNA with U25C, C26U, U28A, G29A, A30C, A31U", "DNA 1": "CAATCTGAATTCCGGTCTCCC", "DNA 2": "TGGTGGCTACGACGGGATT"}, "B7": {"name": "AAGGGCU (DNA:RNA)", "RNA": "B1 RNA with U25A, C26A, U27G, U28G, A30C, A31U", "DNA 1": "CAATCTGAATTCCGGTCTCCC", "DNA 2": "TGGTGGCTACGACGGGATT"}, "B8": {"name": "UUAAAUG (DNA:RNA)", "RNA": "B1 RNA with C26U, U27A, U28A, G29A, A30U, A31G", "DNA 1": "CAATCTGAATTCCGGTCTCCC", "DNA 2": "TGGTGGCTACGACGGGATT"}, "B9": {"name": "UUGAAUC (DNA:RNA)", "RNA": "B1 RNA with C26U, U27G, U28A, G29A, A30U, A31C", "DNA 1": "CAATCTGAATTCCGGTCTCCC", "DNA 2": "TGGTGGCTACGACGGGATT"}, "B10": {"name": "UUGAAUG (DNA:RNA)", "RNA": "B1 RNA with C26U, U27G, U28A, G29A, A30U, A31G", "DNA 1": "CAATCTGAATTCCGGTCTCCC", "DNA 2": "TGGTGGCTACGACGGGATT"}, "B11": {"name": "GCUUGAU (DNA:RNA)", "RNA": "B1 RNA with U25G, A31U", "DNA 1": "CAATCTGAATTCCGGTCTCCC", "DNA 2": "TGGTGGCTACGACGGGATT"}, "B12": {"name": "UACUGGA (DNA:RNA)", "RNA": "B1 RNA with C26A, U27C, A30G", "DNA 1": "CAATCTGAATTCCGGTCTCCC", "DNA 2": "TGGTGGCTACGACGGGATT"}, "B13": {"name": "UCGUGAG (DNA:RNA)", "RNA": "B1 RNA with U27G, A31G", "DNA 1": "CAATCTGAATTCCGGTCTCCC", "DNA 2": "TGGTGGCTACGACGGGATT"}, "B14": {"name": "UGGCCUC (DNA:RNA)", "RNA": "B1 RNA with C26G, U27G, U28C, G29C, A30U, A31C", "DNA 1": "CAATCTGAATTCCGGTCTCCC", "DNA 2": "TGGTGGCTACGACGGGATT"}, "B15": {"name": "UGUGGCC (DNA:RNA)", "RNA": "B1 RNA with C26G, U28G, A30C, A31C", "DNA 1": "CAATCTGAATTCCGGTCTCCC", "DNA 2": "TGGTGGCTACGACGGGATT"}, "B16": {"name": "UGGCCGC (DNA:RNA)", "RNA": "B1 RNA with C26G, U27G, U28C, G29C, A30G, A31C", "DNA 1": "CAATCTGAATTCCGGTCTCCC", "DNA 2": "TGGTGGCTACGACGGGATT"}, "B17": {"name": "UGGCCUG (DNA:RNA)", "RNA": "B1 RNA with C26G, U27G, U28C, G29C, A30U, A31G", "DNA 1": "CAATCTGAATTCCGGTCTCCC", "DNA 2": "TGGTGGCTACGACGGGATT"}, "B18": {"name": "UGGCCGG (DNA:RNA)", "RNA": "B1 RNA with C26G, U27G, U28C, G29C, A30G, A31G", "DNA 1": "CAATCTGAATTCCGGTCTCCC", "DNA 2": "TGGTGGCTACGACGGGATT"}, "B19": {"name": "UGGCCGA (DNA:RNA)", "RNA": "B1 RNA with C26G, U27G, U28C, G29C, A30G", "DNA 1": "CAATCTGAATTCCGGTCTCCC", "DNA 2": "TGGTGGCTACGACGGGATT"}, "B20": {"name": "UGCGGUG (DNA:RNA)", "RNA": "B1 RNA with C26G, U27C, U28G, A30U, A31G", "DNA 1": "CAATCTGAATTCCGGTCTCCC", "DNA 2": "TGGTGGCTACGACGGGATT"}}, "note": "Numbering of substitutions follows the chain as printed; changes in the protein carry UniProt numbers. In all, about 16,000 sequences were measured (“ka relative to ugcaugu”: median about 0.0091, highest 2% from about 0.032 on). What follows is part of a selection rich in the highest values, with near analogues and random picks from the rest.", "data": [{"target": "T1, RBFOX1 RRM (Homo sapiens, UniProt Q9NWB1 109-208)", "T1 sequence": "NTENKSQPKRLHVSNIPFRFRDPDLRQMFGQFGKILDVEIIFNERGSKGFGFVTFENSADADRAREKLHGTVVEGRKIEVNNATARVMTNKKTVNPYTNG", "assay": "EMSA; HiTS-Eq, 1 nM pool, 10 min; buffer printed only for the single-RNA assays: 10 mM Tris pH 7.5, 150 mM NaCl, 3.4 mM EDTA, 0.001% NP-40, 30 C", "details": "tags: His6 N-terminal (pET28a); label: 5' 32P", "method_in_brief": "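A pool of RNA with 7 randomized nucleotides, 5′-radiolabelled and with DNA-annealed flanks, was equilibrated at 1 nM for 10 min in 50 µL with purified RbFox RRM, wild type or mutant, across increasing protein concentrations. Free RNA was separated by 8% native PAGE, excised, reverse-transcribed, barcoded by PCR and sequenced. Relative association constants were obtained from read-count changes of each RNA species versus the control reaction and normalised to the cognate motif.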", "values": [{"binder": "B1", "binding signal": "0.0145 KA relative to UGCAUGU"}, {"binder": "B2", "binding signal": "0.00801 KA relative to UGCAUGU"}, {"binder": "B3", "binding signal": "0.0123 KA relative to UGCAUGU"}, {"binder": "B4", "binding signal": "0.00788 KA relative to UGCAUGU"}, {"binder": "B5", "binding signal": "0.0101 KA relative to UGCAUGU"}, {"binder": "B6", "binding signal": "0.0019 KA relative to UGCAUGU"}, {"binder": "B7", "binding signal": "0.0102 KA relative to UGCAUGU"}, {"binder": "B8", "binding signal": "0.0123 KA relative to UGCAUGU"}, {"binder": "B9", "binding signal": "0.0179 KA relative to UGCAUGU"}, {"binder": "B10", "binding signal": "0.037 KA relative to UGCAUGU"}, {"binder": "B11", "binding signal": "0.0264 KA relative to UGCAUGU"}, {"binder": "B12", "binding signal": "0.00358 KA relative to UGCAUGU"}, {"binder": "B13", "binding signal": "0.00953 KA relative to UGCAUGU"}, {"binder": "B14", "binding signal": "0.0279 KA relative to UGCAUGU"}, {"binder": "B15", "binding signal": "0.0234 KA relative to UGCAUGU"}, {"binder": "B16", "binding signal": "0.0225 KA relative to UGCAUGU"}, {"binder": "B17", "binding signal": "0.0426 KA relative to UGCAUGU"}, {"binder": "B18", "binding signal": "0.0318 KA relative to UGCAUGU"}, {"binder": "B19", "binding signal": "0.0244 KA relative to UGCAUGU"}, {"binder": "B20", "binding signal": "0.0288 KA relative to UGCAUGU"}]}]}
